Assay results from PubChem BioAssay AID455 (Sanford-Burnham Center for Chemical Genomics, 2006).
Out of some 10,000 compounds screened, about 20 (0.2%) were called active.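 Rule for the calls: active = a compound raising TNF-alpha-driven VCAM-1 surface staining, with its hit status upheld on visual or statistical review; inactive = the rest, including hits rejected on review.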 Shown is part of a subset that was picked to be rich in actives.

Assay: boosters of cytokine-driven VCAM-1 levels – cell-based, plate reader, pooled HUVEC, TNFa stimulus (AID 455);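 for augmentation: 0% = TNFa plus DMSO wells and 100% = a visually confirmed top hit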
Conditions: HUVEC TNFa-induced VCAM-1 immunofluorescence; hits give high values, 100% set by best visually verified hit,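 tested at 5 µM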

Q: Which augmentation does the source give for Cn1c(Cc2ccccc2)nnc1SCC(=O)c1ccc(Br)s1 here?
A: The augmentation was “inactive”.

Q: For CC(O)c1nc2ccccc2n1C1CCCCC1 (stereo not given), which augmentation is on record?
A: The augmentation was “inactive”.

Q: For CCOc1cc(C2NC(=O)N(C)C(C)=C2C(=O)OC)cc(Br)c1O (stereo not given), which augmentation is on record?
A: The augmentation was “inactive”.

Q: For CCOc1ccc(N(C(C)=O)C2C=CS(=O)(=O)C2)cc1 (stereo not given), which augmentation is on record?
A: The augmentation was “inactive”.

Q: With CC1CCN(C(=O)c2ccc(C(=O)N3CCC(C)CC3)cc2)CC1 as the molecule, how does the augmentation read?
A: Its augmentation is “inactive”.

Q: Which augmentation does the source give for CCOC(=O)N1CCN(C(=O)Cn2ncn3nc(-c4cccs4)cc3c2=O)CC1 here?
A: The augmentation was “inactive”.

Q: Which augmentation does the source give for Cc1nn(-c2ccccc2)c2c1C(c1c(C)[nH]c(C#N)c1C)C(C#N)=C(N)O2 (stereo not given) here?
A: Its augmentation is “inactive”.

Q: With O=C(CN1CCN(Cc2ccc(F)cc2Cl)C1=O)NCCCN1CCOCC1 as the molecule, how does the augmentation read?
A: The augmentation was “inactive”.

Q: With COc1cc(NC(=O)C2CCCN2S(=O)(=O)c2cccc3cccnc23)cc(OC)c1OC (stereo not given) as the molecule, how does the augmentation read?
A: Its augmentation is “inactive”.

Q: For CCN1CCN(c2nc(C)nc3c2sc(=S)n3C)CC1, which augmentation is on record?
A: The augmentation was “inactive”.

Q: For COCCn1c(CN2CCN(c3cccc(Cl)c3)CC2)nc2c1c(=O)n(C)c(=O)n2C, which augmentation is on record?
A: The augmentation was “inactive”.

Q: For COc1cccc(NC(=O)N2CCC(N3CCCCC3)CC2)c1, which augmentation is on record?
A: Its augmentation is “inactive”.

Q: For O=C(CCSc1nc(-c2ccco2)cc(C(F)(F)F)n1)NCCc1ccccc1, which augmentation is on record?
A: Its augmentation is “inactive”.

Q: For COC(=O)c1ccc(Cl)c(NC(C)=O)c1, which augmentation is on record?
A: The augmentation was 82.8% (active).

Q: With O=C(Nc1cccc(F)c1)c1ccc2c(c1)OCO2 as the molecule, how does the augmentation read?
A: The augmentation was “inactive”.

Q: For Cc1ccc(C)c(N2CCN(C(=O)c3ccc(CS(=O)(=O)c4ccccc4C)o3)CC2)c1, which augmentation is on record?
A: Its augmentation is “inactive”.

Q: With COc1cccc(NC(=O)N2CCN(c3cccc(C)c3C)CC2)c1 as the molecule, how does the augmentation read?
A: The augmentation was 100% (active).

Q: Which augmentation does the source give for CCCC(=O)Nc1cc(C)c(NC(=O)c2ccccn2)cn1 here?
A: Its augmentation is “inactive”.

Q: With O=C(CSc1nnc2scc(-c3ccccc3)n12)N1CCN(Cc2ccccc2)CC1 as the molecule, how does the augmentation read?
A: The augmentation was “inactive”.

Q: For COc1ccc(-c2nnc(SCC(=O)NC(C)c3ccccc3)o2)cc1 (stereo not given), which augmentation is on record?
A: The augmentation was “inactive”.

Q: For CC1(C)Cc2ccccc2C(N)=C1C#N, which augmentation is on record?
A: Its augmentation is “inactive”.

Q: Which augmentation does the source give for CCOc1ccc(NC(=O)CCN2CCN(c3ccccc3)CC2)cc1 here?
A: The augmentation was “inactive”.

Q: For O=C(Nc1nc(-c2ccc(S(=O)(=O)N3CCCCCC3)cc2)cs1)c1cccs1, which augmentation is on record?
A: The augmentation was “inactive”.

Q: With CN(C)c1ccc(C2C3=C(CCCC3=O)OC3=C2C(=O)CCC3)cc1 as the molecule, how does the augmentation read?
A: The augmentation was “inactive”.

Q: With C=CCn1c(=O)[nH]c2cc(C(=O)N3CCN(c4cc(C)ccc4C)CC3)ccc2c1=O as the molecule, how does the augmentation read?
A: Its augmentation is “inactive”.

Q: With COc1cc(-c2nc(S(=O)(=O)c3ccccc3)c(N3CCOCC3)o2)cc(OC)c1OC as the molecule, how does the augmentation read?
A: The augmentation was “inactive”.

Q: For COc1cccc(CNC(=O)C2CCN(S(=O)(=O)c3ccc(F)cc3)CC2)c1, which augmentation is on record?
A: The augmentation was “inactive”.

Q: Which augmentation does the source give for CC(C)(C)c1ccc(OCC(=O)O)cc1 here?
A: The augmentation was “inactive”.

Q: With Cc1cc(OCC(O)CN2CCN(CCO)CC2)ccc1C(C)C (stereo not given) as the molecule, how does the augmentation read?
A: Its augmentation is “inactive”.

Q: For CCOC(=O)C1=C(C)NC2=C(C(=O)CC(C)(C)C2)C1c1ccc(N(C)C)cc1 (stereo not given), which augmentation is on record?
A: The augmentation was “inactive”.

Q: Which augmentation does the source give for COc1ccc(-c2noc(C3CCCN(C(=O)CCc4ccccc4)C3)n2)cc1 (stereo not given) here?
A: The augmentation was “inactive”.

Q: For CCOC(=O)C1=C(C)NC(=O)NC1c1ccc(OCCO)c(OC)c1 (stereo not given), which augmentation is on record?
A: The augmentation was “inactive”.

Q: For Cn1c(=O)cc(SCC(=O)NCc2cccnc2)c2ccccc21, which augmentation is on record?
A: Its augmentation is “inactive”.

Q: With CCOC(=O)c1ccc(N(CC(=O)NC2CCCC2)C(=O)CNC(=O)c2ccco2)cc1 as the molecule, how does the augmentation read?
A: Its augmentation is “inactive”.

Q: For COCc1nnc(SCC(=O)NC(C)c2ccccc2)n1-c1ccccc1 (stereo not given), which augmentation is on record?
A: The augmentation was “inactive”.

Q: Which augmentation does the source give for O=C(NCCc1c[nH]c2ccccc12)c1cnc2n(c1=O)CCS2 here?
A: Its augmentation is “inactive”.

Q: Which augmentation does the source give for COc1ccc2nc(NC(=O)c3ccoc3C)sc2c1 here?
A: Its augmentation is “inactive”.

Q: With Cc1cc(=O)n2nc(N3CCCC(C(=O)N4CCc5ccccc54)C3)sc2n1 (stereo not given) as the molecule, how does the augmentation read?
A: Its augmentation is “inactive”.

Q: Which augmentation does the source give for COc1ccc(-c2nnc(SCC(=O)NC(=O)NCc3ccco3)o2)cc1 here?
A: Its augmentation is “inactive”.

Q: For CCCSc1nnc(N2C(=O)CC(c3ccsc3)C3=C2CCCC3=O)s1 (stereo not given), which augmentation is on record?
A: Its augmentation is “inactive”.

Q: With CCN(CC)c1ccc2cc(-c3nc4ccccc4[nH]3)c(=O)oc2c1 as the molecule, how does the augmentation read?
A: Its augmentation is 100% (active).

Q: For c1ccc(Cn2nnnc2C(c2cccs2)N2CCSCC2)cc1 (stereo not given), which augmentation is on record?
A: Its augmentation is “inactive”.

Q: With COc1cccc(NC(=O)N(CCCN2CCOCC2)C(C)c2cc3cccc(OC)c3o2)c1 (stereo not given) as the molecule, how does the augmentation read?
A: The augmentation was “inactive”.

Q: Which augmentation does the source give for CCCCC(NS(=O)(=O)c1ccc(OC)cc1)C(=O)O (stereo not given) here?
A: The augmentation was 66.3% (active).

Q: Which augmentation does the source give for CCCc1ccc(C(C)NC(=O)c2cnccn2)cc1 (stereo not given) here?
A: The augmentation was “inactive”.

Q: With CCCCOc1ccc(CSc2n[nH]c(C)n2)cc1 as the molecule, how does the augmentation read?
A: The augmentation was “inactive”.

Q: For COc1ccc(CN2C(=O)c3ccccc3C2C(=O)NC2CCCC2)c(OC)c1 (stereo not given), which augmentation is on record?
A: The augmentation was “inactive”.

Q: With Cc1cccnc1NC(=O)CCCN1C(=O)c2ccccc2C1=O as the molecule, how does the augmentation read?
A: The augmentation was “inactive”.

Q: With O=C(CNC(=O)c1cccs1)NCCN1CCN(c2ccccc2F)CC1 as the molecule, how does the augmentation read?
A: Its augmentation is “inactive”.

Q: Which augmentation does the source give for O=C(CSc1nnc(-c2ccccc2)o1)N1CCc2ccccc2C1 here?
A: The augmentation was “inactive”.

Q: Which augmentation does the source give for Cc1ccnc(SCCn2c(N3CCCCC3)nc3c2c(=O)n(C)c(=O)n3C)n1 here?
A: Its augmentation is “inactive”.

Q: With CCc1nnc(NC(=O)c2ccc(S(=O)(=O)NCC(C)C)cc2)s1 as the molecule, how does the augmentation read?
A: Its augmentation is “inactive”.

Q: For O=C(c1ccccc1)c1ccc2nc[nH]c2c1, which augmentation is on record?
A: The augmentation was “inactive”.

Q: For O=C(C1CC1)N1CCc2cc(Br)cc(S(=O)(=O)N3CCOCC3)c21, which augmentation is on record?
A: The augmentation was “inactive”.

Q: For O=c1c2[nH]c3ccc(Cl)cc3c2ncn1Cc1ccccn1, which augmentation is on record?
A: Its augmentation is 100% (active).

Q: For CCOC(=O)CSc1nnc(CNC(=O)c2ccc(S(=O)(=O)N3CCCC3)cc2)n1C, which augmentation is on record?
A: The augmentation was “inactive”.

Q: With O=C1CCCN1CCCNc1ncnc2c1[nH]c1ccc(Cl)cc12 as the molecule, how does the augmentation read?
A: The augmentation was “inactive”.

Q: With CCC(C)(C)n1nnnc1C(c1ccc(OC)c(OC)c1)N1CCN(c2ccc(F)cc2)CC1 (stereo not given) as the molecule, how does the augmentation read?
A: The augmentation was “inactive”.

Q: For COc1cccc(NC(=O)CSc2nnc(-c3cccs3)n2C)c1, which augmentation is on record?
A: The augmentation was “inactive”.

Q: For COc1ccc(-c2noc(CN3CCC(Cc4ccccc4)CC3)n2)cc1, which augmentation is on record?
A: The augmentation was 30.2% (inactive).

Q: Which augmentation does the source give for O=c1oc2c3c4c(cc2cc1-c1nc2ccccc2[nH]1)CCCN4CCC3 here?
A: Its augmentation is 100% (active).

Q: With COc1ccc(S(=O)(=O)NCCOc2ccccc2)cc1OC as the molecule, how does the augmentation read?
A: The augmentation was “inactive”.

Q: For COC(=O)Cc1cc(=O)[nH]c(Nc2nc3ccccc3o2)n1, which augmentation is on record?
A: The augmentation was “inactive”.

Q: For Cc1cc(C)nc(N2CCCC(C(=O)Nc3nc4ccc(S(C)(=O)=O)cc4s3)C2)n1 (stereo not given), which augmentation is on record?
A: The augmentation was “inactive”.

Q: With CCOC(=O)C1C2C=CC3(CN(Cc4ccco4)C(=O)C13)O2 (stereo not given) as the molecule, how does the augmentation read?
A: Its augmentation is “inactive”.

Q: Which augmentation does the source give for COc1ccc(NC(=O)c2ccco2)cc1NC(=O)c1cccs1 here?
A: The augmentation was “inactive”.

Q: For O=C(Nc1ccc2nc(-c3cccs3)[nH]c2c1)c1ccco1, which augmentation is on record?
A: The augmentation was 72.4% (active).

Q: For COc1ccc(CCN2C(=O)CC(N3CCN(S(=O)(=O)c4ccccc4)CC3)C2=O)cc1 (stereo not given), which augmentation is on record?
A: The augmentation was “inactive”.

Q: Which augmentation does the source give for COc1ccc(C(=O)CN2C3=NCCCN3c3ccccc32)cc1OC here?
A: The augmentation was 71.2% (active).

Q: With COc1ccccc1CN1CC(C(=O)N2CCN(c3ccc(F)cc3)CC2)CC1=O (stereo not given) as the molecule, how does the augmentation read?
A: The augmentation was “inactive”.

Q: Which augmentation does the source give for CCc1cc2ccc(C)cc2nc1SCC(=O)N1CCN(C(=O)c2ccco2)CC1 here?
A: Its augmentation is “inactive”.

Q: With CCOC(=O)NC(c1ccccc1)C1CCCCC1=O (stereo not given) as the molecule, how does the augmentation read?
A: Its augmentation is “inactive”.

Q: For O=c1cc(C(F)F)oc2c1ccc1ccccc12, which augmentation is on record?
A: The augmentation was 97% (active).

Q: With FC(F)Sc1nnc(-c2cccs2)n1-c1ccccc1 as the molecule, how does the augmentation read?
A: Its augmentation is “inactive”.

Q: For Cc1ccc(S(=O)(=O)NC(=O)c2cc(C)n(CCCn3ccnc3)c2C)cc1, which augmentation is on record?
A: Its augmentation is “inactive”.
